SMILES strings stand for the structures. Active and inactive are the calls of the source. The calls were made as follows: active = hit-call score of the fitted dose curve at least 0.9, where 1 is the maximum; inactive = score below 0.9.

Read-out in this test: Peroxisomal acyl-coenzyme A oxidase 1 (ACOX1) gene, ACOX1 (gene 51)
Kind of test: LTEA_HepaRG_ACOX1: Life Technologies and Expression Analysis (LTEA) Assay for Peroxisomal acyl-coenzyme A oxidase 1 (ACOX1) gene using HepaRG (AID 2283467). The following applies: mRNA level, 48 h; actives raise or lower the signal. The procedure: LTEA_HepaRG is a cell based, multiplexed-readout assay that uses HepaRG, a human liver cell line, with measurements taken at 48 hours after chemical dosing on a 96-well plate.LTEA_HepaRG_ACOX1 is one of 102 assay component(s) measured in the LTEA HepaRG cell culture assay. It is a marker of Steatosis.Data from the assay component LTEA_HepaRG_ACOX1 was analyzed into 1 endpoint. This assay endpoint, LTEA_HepaRG_ACOX1, was analyzed with bidirectional fitting relative to DMSO as the negative control and baseline of activity. Using a type of inducible reporter, measures of mRNA induction for gain or loss-of-signal activity can be used to understand regulation of transcription factor activity. To generalize the intended target to other relatable targets, this assay endpoint is annotated to the oxidase intended target family, where the subfamily is steatosis.
A total of 1060 chemcials from the ToxCast library were tested in eight-point concentration-response experiments. Cell culture and cytotoxicity assays were conducted at Thermo Fisher Scientific's Custom Services facility (Madison, WI). A single lot of human HepaRG cells (Thermo Fisher Scientific, Frederick, MD) was used for the cell culture experiments. 96-well format collagen type I coated plates of human HepaRG cells were prepared using established methods. Briefly, cryopreserved HepaRG cells were thawed, plated at a density of approximately 100,000 cells/well in HepaRG Thaw, Plate, and General Purpose media (HPRG770, Thermo Fisher Scientific), and incubated for 48 hours. 0.5% DMSO was selected as vehicle control to balance the requisite need of DMSO in HepaRG cultures to maintain differentiation (for example, baseline metabolism, proportions of hepatocytes vs. cholangiocytes), while enabling further hepatic receptor pathway activation (for example, PXR and CAR) in response to chemical exposure. 48 hours after plating, the culture medium was replaced with HepaRG Serum-Free Incudtion Media. Cells were exposed to each test chemical in duplicate and maintained in CO2 incubators for another 48 hours. Chemical plates were thawed to room temperature and 200x concentrations of treatment groups were prepared. 8-point conentration-reponse curves were made with the highest exposure at 100 uM, followed by half-log dilutions, all in 0.5% DMSO. Each test plate contained variouse controls, induction positive controls (1mM phenobarbital), cytotoxicity positive controls ([…] aflatoxin B1), vehicle controls (0.5% DMSO), and total lysis controls (0.5% DMSO). Cell morphology images were taken using an Essen IncuCyte FLR automated microscope, with six 96-well plates imaged in about 24 minutes. Images were captured and exported and JPEG files. Spent culture media was transfered to black-well plates for the LDH assay, and remaining media was sorted at -80 C for later use. Cells were treated with RLT buffer and frozen until shipped for gene expression analysis. Total RNA was isolated from the cell suspension in 75 uL of Buffer RLT (Qiagen, Germantown, MD 20874) by Quintiles/Expression Analysis (Durham, NC) using a custom isolation procedure. Total RNA from each plate well was transferred to a preamplification plate. Fluidigm's 96.96 Dynamic ArrayTM (Fluidigm, Amsterdam, the Netherlands) technology was used for gene expression analyses by quantitative reverse transcription polymerase chain reaction (qRT-PCR, performed by Quintiles/Expression Analysis, Durham, NC)89. Standard TaqManTM Assays (Applied Biosystems/ThermoFisher Scientific, Foster City, CA) were used to assess the expression of 93 genes selected based on their selectivity and sensitivity to important hepatic receptors known to be modulated by environmental chemicals; importance in human hepatocyte functionality; and hepatotoxicity. […]
For `CCN(CC)N=O`, the molecule was called inactive.
Still for that read-out and setting: the same measure for `CCCCC(CC)COC(=O)c1ccc(C(=O)OCC(CC)CCCC)c(C(=O)OCC(CC)CCCC)c1` (stereo not given): “inactive”; for `CCNS(=O)(=O)C(F)(F)C(F)(F)C(F)(F)C(F)(F)C(F)(F)C(F)(F)C(F)(F)C(F)(F)F`: “inactive”; for `OCCOCCO`: “inactive”.
On the same count and under the same terms, the same measure for `Clc1ccccc1Cl`: “inactive”.
Same read-out and setting: the same measure for `[O-][Cl+]O`: “inactive”.
`c1ccc(N=Nc2ccccc2)cc1`: the molecule was called inactive.
For the molecule `O=[N+]([O-])C(Br)(CO)CO`, the molecule was classed as inactive.
As for `Nc1ccc(Cl)cc1N`, the AC50 is 27 µM (active).
In the case of `C1=Cc2cccc3cccc1c23`, the result was inactive.
On the same count and under the same terms, the same measure for `COC(=O)c1ccccc1N`: “inactive”; for `CC(C)N(Cc1ccccc1)C(=O)C(C)(C)C`: “inactive”; for `CC(C)COC(=O)c1ccccc1C(=O)OCC(C)C`: “inactive”.
The same measure, in the same setting: the same measure for `Oc1ccccc1Cl`: “inactive”.
Same read-out and setting: as for `CCCSC(=O)N(CCC)CCC`, the entry is “inactive”; as for `Cc1ccc(N)c(N)c1`, “inactive”.
`Clc1ccc(C(c2ccc(Cl)cc2)C(Cl)Cl)cc1`: the molecule was classed as inactive.
Same read-out and setting: as for `c1ccc2c(c1)-c1cccc3cccc-2c13`, the entry is “inactive”.
With `O=C(Nc1ccccc1)c1ccccc1I`, the molecule was classed as inactive.
The same measure, in the same setting: the same measure for `COP(=S)(OC)SCN1C(=O)c2ccccc2C1=O`: “inactive”; for `C[N+](C)(C)CC1CO1` (stereo not given): “inactive”; for `OCCCBr`: “inactive”.
The same measure, in the same setting: as for `Oc1ccc2ccc3cccc4ccc1c2c34`, the entry is “inactive”; as for `CCCCCCCCOC(=O)c1ccc(C(=O)OCCCCCCCC)c(C(=O)OCCCCCCCC)c1`, “inactive”; as for `OCCCl`, “inactive”.
The same measure, in the same setting: the same measure for `C[C@]12C=CC3=C4CCC(=O)C=C4CC[C@H]3[C@@H]1CC[C@@H]2O`: “inactive”; for `CN(C)c1ccc(C(=O)c2ccc(N(C)C)cc2)cc1`: “inactive”.
Regarding `CC(C)(C)OOC(C)(C)CCC(C)(C)OOC(C)(C)C`, the molecule was classed as inactive.
Take `CS(=O)(=O)NC(=O)c1cc(Oc2ccc(C(F)(F)F)cc2Cl)ccc1[N+](=O)[O-]`: the call was inactive.
For `COc1cc(C=O)cc2c1[C@H](COC(N)=O)[C@]1(OC(C)=O)ON2C[C@H]2[C@@H]1N2C(C)=O`, the AC50 is 94.2 µM (active).
On to `CC(C)(C)OOC(=O)c1ccccc1`, for which the call was inactive.
On to `O=[N+]([O-])c1ccc(Oc2ccc(Cl)cc2Cl)cc1`, for which the result was inactive.
Consider `C=CCc1ccc2c(c1)OCO2`, for which the molecule was called inactive.
Still for that read-out and setting: the same measure for `N#CC(Br)(Br)C(N)=O`: “inactive”.
For `Cc1cccc(N)c1N`, the concentration at half-maximal activity (AC50) is 50 µM (active).
As for `CCOC(=O)[C@]1(c2ccccc2)Oc2ccccc2[C@@H]1N`, the half-maximal activity concentration (AC50) was 87.5 µM (active).
For `CCCCOC(=O)c1ccccc1C(=O)OCc1ccccc1`, the call was inactive.
For `CCCCCCCCn1sccc1=O`, the AC50 is 83.8 µM (active).
On to `O=C(Oc1ccc(Br)cc1)N1CCN2CCC1CC2`, for which the call was inactive.
For `O=C(N[C@H](c1ccccc1)[C@@H]1CN2CCC1CC2)c1c(Cl)ccc(C(F)(F)F)c1Cl`, the AC50 is 70.3 µM (active).

What is called AC50 is the midpoint of the concentration-response curve, whichever way the signal moves.

For the origin of these results see PubChem BioAssay (EPA / NIEHS).
